Data as given in PubChem BioAssay (NCATS).
Inconclusive results are not listed. Activity calls are given as the source filed them. Unless noted, calls follow the shape of the dose curve; as a rule, active = well fitted curve in the direction sought with a large enough effect; inconclusive = small, poorly fitted or top-dose-only effect, or another doubt; inactive = no such curve, though single readings can be large; an effect the other way counts as inactive or inconclusive.

How the values were obtained:
JEG-3 = assay: Primary qHTS to identify gynecologic anti-cancer compounds using libraries of approved drugs and bioactive compounds (AID 1345084); details: Gynecologic cancer cell panel viability, ATPlite luminescence, 48 h; series mostly up to 57.5 µM; also: % is scaled to controls: 0 for no effect and ±100 for the full control effect; nearly all actives have a fitted effect of over 55% in size
Outline: (§1)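 In this quantitative HTS, cell killing is estimated from loss of ATP-dependent luciferase light. Cells see five compound concentrations over a 48 h exposure.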

OV90 = assay: as above; details: Gynecologic cancer cell panel viability, ATPlite luminescence, 48 h; series mostly up to 57.5 µM
Outline: as §1

PA-1 = assay: as above; details: Gynecologic cancer cell panel viability, ATPlite luminescence, 48 h; series mostly up to 57.5 µM
Outline: as §1

SKOV3 = assay: as above; details: Gynecologic cancer cell panel viability, ATPlite luminescence, 48 h; series mostly up to 57.5 µM
Outline: as §1

Tov-21-G = assay: as above; details: Gynecologic cancer cell panel viability, ATPlite luminescence, 48 h; series mostly up to 57.5 µM
Outline: as §1

Tov112D = assay: as above; details: Gynecologic cancer cell panel viability, ATPlite luminescence, 48 h; series mostly up to 57.5 µM
Outline: as §1

[1] = Drug repurposing screens with cells derived from glioblastoma tumor samples (AID 1345199); details: GBM patient neurospheres viability, ATP luminescence, 48 h; also: % is scaled to controls: 0 for no effect and ±100 for the full control effect; nearly all actives have a fitted effect of over 40% in size
Outline: (§2)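 Four patient lines of CD133+ GBM neurospheres were screened at several concentrations; hits were retested in those lines plus three slower-growing GBM lines, using 48-hour treatment and ATP-based viability.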

astro = assay: as above; details: viability, ATP luminescence, 48 h; series mostly up to 45.9 µM
Outline: as §2

[2] = biological target: Nuclear receptor subfamily 1 group I member 2 (Rattus norvegicus) (UniProt Q9R1A7); assay: qHTS assay for small molecule activators of the rat pregnane X receptor (rPXR) signaling pathway (AID 651751; call rule not given here; also: 0% is about no effect); details: rPXR reporter cells, luciferase (One-Glo), 24 h
Nuclear receptor subfamily 1 group I member 2 (Rattus norvegicus), sequence (Q9R1A7 whole entry, looked up): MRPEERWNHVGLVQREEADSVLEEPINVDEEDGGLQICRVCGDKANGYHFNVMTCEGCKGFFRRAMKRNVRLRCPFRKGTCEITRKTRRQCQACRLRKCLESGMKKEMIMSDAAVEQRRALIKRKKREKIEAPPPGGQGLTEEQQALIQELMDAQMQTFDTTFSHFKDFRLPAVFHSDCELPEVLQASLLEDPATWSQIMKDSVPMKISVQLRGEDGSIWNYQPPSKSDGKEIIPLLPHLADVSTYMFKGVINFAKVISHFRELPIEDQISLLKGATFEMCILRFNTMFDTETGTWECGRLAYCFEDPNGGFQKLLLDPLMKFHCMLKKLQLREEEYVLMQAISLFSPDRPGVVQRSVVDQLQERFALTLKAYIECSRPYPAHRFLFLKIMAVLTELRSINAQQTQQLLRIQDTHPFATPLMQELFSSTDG

[3] = at 20 µM (top of the series), tumour line C
[4] = at 21.2 µM (top of the series), tumour line B
[5] = at 21.2 µM (top of the series), tumour line D
[6] = at 45.9 µM (top of the series), tumour line B
[7] = at 45.9 µM (top of the series), tumour line D
[8] = at 46.1 µM (top of the series), tumour line C
[9] = at 46 µM (top of the series), tumour line A
[10] = at 21.3 µM (top of the series), tumour line A

CC(C)(C)NCC(O)COc1cccc2c1CCC(=O)N2 (stereo not drawn)
inactive: outcome (JEG-3) | Potency (OV90) | outcome (PA-1) | outcome (SKOV3) | outcome (Tov-21-G) | outcome (Tov112D) | activity, negative = cell killing [1, 3] -4.91% | activity, negative = cell killing [1, 4] -10.6% | activity, negative = cell killing [1, 5] 12.4% | outcome (astro)

O=S1(=O)OC(c2ccc(O)cc2)(c2ccc(O)cc2)c2ccccc21
inactive: outcome (JEG-3) | Potency (OV90) | outcome (PA-1) | outcome (SKOV3) | outcome (Tov-21-G) | outcome (Tov112D) | activity, negative = cell killing [1, 6] -17.4% | activity, negative = cell killing [1, 7] -14.4% | activity, negative = cell killing [1, 8] 11.5% | outcome (astro)

CCC(C)(CN(C)C)OC(=O)c1ccccc1 (stereo not drawn)
inactive: outcome (JEG-3) | Potency (OV90) | outcome (PA-1) | outcome (SKOV3) | outcome (Tov-21-G) | outcome (Tov112D) | activity, negative = cell killing [1, 3] -12.8% | activity, negative = cell killing [1, 4] -2.39% | activity, negative = cell killing [1, 5] -5.13% | outcome (astro)

O=c1[nH]c2cc(C(F)(F)F)c(N3CCOCC3)cc2n(CP(=O)(O)O)c1=O
inactive: outcome (JEG-3) | Potency (OV90) | outcome (PA-1) | outcome (SKOV3) | outcome (Tov-21-G) | outcome (Tov112D) | activity, negative = cell killing [1, 6] -1.62% | activity, negative = cell killing [1, 7] -2.48% | activity, negative = cell killing [1, 8] -20.3% | outcome (astro)

Nc1c2c(nc3c1CCC3)CCCC2
inactive: outcome (JEG-3) | Potency (OV90) | outcome (PA-1) | outcome (SKOV3) | outcome (Tov-21-G) | outcome (Tov112D) | activity, negative = cell killing [1, 6] -2.28% | activity, negative = cell killing [1, 7] -13.4% | activity, negative = cell killing [1, 8] -27.2% | outcome (astro)

C[N+](C)(C)CC(O)CC(=O)[O-] (stereo not drawn)
inactive: outcome (JEG-3) | Potency (OV90) | outcome (PA-1) | outcome (SKOV3) | outcome (Tov-21-G) | outcome (Tov112D) | activity, negative = cell killing [1, 6] -2.63% | activity, negative = cell killing [1, 7] -13.3% | activity, negative = cell killing [1, 8] -12.8% | outcome (astro)

O=C(CN1CCNCC1)NC1CCCCC1
inactive: outcome (JEG-3) | Potency (OV90) | outcome (PA-1) | outcome (SKOV3) | outcome (Tov-21-G) | outcome (Tov112D) | activity, negative = cell killing [1, 6] -13.1% | activity, negative = cell killing [1, 7] -7.64% | activity, negative = cell killing [1, 8] -22.5% | outcome (astro)

CC(C)=CCC[C@@](C)(O)[C@H]1CC=C(C)CC1
inactive: outcome (JEG-3) | Potency (OV90) | outcome (PA-1) | outcome (SKOV3) | outcome (Tov-21-G) | outcome (Tov112D) | activity, negative = cell killing [1, 6] -3.12% | activity, negative = cell killing [1, 7] 18.2% | activity, negative = cell killing [1, 8] -10.5% | outcome (astro)

CCOC(=O)[C@H](CCc1ccccc1)N[C@@H](C)C(=O)N1Cc2cc(OC)c(OC)cc2C[C@H]1C(=O)O
inactive: outcome (JEG-3) | Potency (OV90) | outcome (PA-1) | outcome (SKOV3) | outcome (Tov-21-G) | outcome (Tov112D) | activity, negative = cell killing [1, 6] -9.77% | activity, negative = cell killing [1, 7] -6.92% | activity, negative = cell killing [1, 8] -6.4% | outcome (astro)

C=CCNC(N)=S
inactive: outcome (JEG-3) | Potency (OV90) | outcome (PA-1) | outcome (SKOV3) | outcome (Tov-21-G) | outcome (Tov112D) | activity, negative = cell killing [1, 6] -3.35% | activity, negative = cell killing [1, 7] -8.91% | activity, negative = cell killing [1, 9] -13.7% | activity, negative = cell killing [1, 8] -3.97% | outcome (astro) | max response [2] -5.15%

NNc1nnc(NN)c2ccccc12
inactive: outcome (JEG-3) | Potency (OV90) | outcome (PA-1) | outcome (SKOV3) | outcome (Tov-21-G) | outcome (Tov112D) | activity, negative = cell killing [1, 6] -9.47% | activity, negative = cell killing [1, 7] -12.6% | activity, negative = cell killing [1, 8] -17.6% | outcome (astro)

NS(=O)(=O)c1cc(C2(O)NC(=O)c3ccccc32)ccc1Cl (stereo not drawn)
inactive: outcome (JEG-3) | Potency (OV90) | outcome (PA-1) | outcome (SKOV3) | outcome (Tov-21-G) | outcome (Tov112D) | activity, negative = cell killing [1, 3] 3.89% | activity, negative = cell killing [1, 4] 6.28% | activity, negative = cell killing [1, 5] -20.6% | outcome (astro)

Cc1cc(OI)c(C(C)C)cc1-c1cc(C(C)C)c(OI)cc1C
inactive: outcome (JEG-3) | Potency (OV90) | outcome (PA-1) | outcome (SKOV3) | outcome (Tov-21-G) | outcome (Tov112D) | activity, negative = cell killing [1, 6] -6.87% | activity, negative = cell killing [1, 7] -13.4% | activity, negative = cell killing [1, 8] 33.1% | outcome (astro)

O=c1[nH]c(=O)n([C@H]2C[C@H](O)[C@@H](CO)O2)cc1I
inactive: outcome (JEG-3) | Potency (OV90) | outcome (PA-1) | outcome (SKOV3) | outcome (Tov-21-G) | outcome (Tov112D) | activity, negative = cell killing [1, 3] -27.4% | activity, negative = cell killing [1, 4] -17% | activity, negative = cell killing [1, 10] -18.1% | outcome (astro)

COC(=O)c1ccc(O)cc1
inactive: outcome (JEG-3) | Potency (OV90) | outcome (PA-1) | outcome (SKOV3) | outcome (Tov-21-G) | outcome (Tov112D) | activity, negative = cell killing [1, 6] -4.62% | activity, negative = cell killing [1, 7] -7.84% | activity, negative = cell killing [1, 8] -1.97% | outcome (astro) | max response [2] -3.01%

COC(=O)c1cccnc1
inactive: outcome (JEG-3) | Potency (OV90) | outcome (PA-1) | outcome (Tov-21-G) | outcome (Tov112D) | activity, negative = cell killing [1, 6] -7.13% | activity, negative = cell killing [1, 7] -4.81% | activity, negative = cell killing [1, 9] -28.2% | activity, negative = cell killing [1, 8] 40.1% | outcome (astro)

Cc1ccsc1/C=C/C1=NCCCN1C
inactive: outcome (JEG-3) | Potency (OV90) | outcome (PA-1) | outcome (Tov-21-G) | outcome (Tov112D) | activity, negative = cell killing [1, 3] -9.86% | activity, negative = cell killing [1, 4] -2.99% | activity, negative = cell killing [1, 5] -7.19% | activity, negative = cell killing [1, 10] -22.2% | outcome (astro)

C[C@H]1COc2c(C3(N)CC3)c(F)cc3c(=O)c(C(=O)O)cn1c23
inactive: outcome (JEG-3) | Potency (OV90) | outcome (PA-1) | outcome (SKOV3) | outcome (Tov-21-G) | outcome (Tov112D) | activity, negative = cell killing [1, 6] -13.2% | activity, negative = cell killing [1, 8] -15.1% | outcome (astro)

O=C(OOC(=O)c1ccccc1)c1ccccc1
inactive: outcome (JEG-3) | Potency (OV90) | outcome (PA-1) | outcome (SKOV3) | outcome (Tov-21-G) | outcome (Tov112D) | activity, negative = cell killing [1, 6] -7.59% | activity, negative = cell killing [1, 7] -7.12% | activity, negative = cell killing [1, 8] -4.84% | outcome (astro) | max response [2] -0.865%
